According to ChEMBL document CHEMBL1201862, “PubChem BioAssay data set” (2004):
Out of some 48,000 sequences screened, about 6,100 (13%) were called active. Cut-off read from the data, not from the text of the source: active = GI50 up to about 1.1 µM and inactive = higher. The list comes from a sample in which actives are over-represented; it also holds similar and randomly drawn sequences. Potency and affinity values are given separately.

What follows are substances tested on SR.

Substance	GI50 [nM]
CISPLATIN, CHEMBL11359	618
[Bis(aminomethyl)pentamethylenesilane]dichloropaltinum(II), CHEMBL2146202	1490
[Bis(aminomethyl)dimethylsilane]tetrachloroplatinum(IV), CHEMBL2146190	3440
[Bis(aminomethyl)tetramethylenesilane]dichloropaltinum(II), CHEMBL2146205	3520
[Bis(aminomethyl)diethylsilane]tetrachloroplatinum(IV), CHEMBL2146203	382
[Bis(aminomethyl)tetramethylenesilane]tetrachloropaltinum(IV), CHEMBL2146189	499
[Bis(aminomethyl)pentamethylenesilane]tetrachloropaltinum(IV), CHEMBL2146204	422
mu-(1,7-nanodiamine-N,N')bis-(cis-aminedichloroplatimum (II)), CHEMBL2146215	2780
